Assay outcomes from PubChem BioAssay.
Integrin act MD: qHTS for Activators of Integrin-Mediated Alleviation for Muscular Dystrophy | alpha7betagal myoblasts, beta-gal FDG fluorescence, 48 h | 350,000 compounds, 0.064% hits | Potency, µM (doses to about 38.3 µM), most hits filed as activators; also: nearly all actives have a fitted effect of over 60% in size
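alpha7betagal+/- myoblasts (passage 13, 250/well) treated 48 h at 37C with compounds at 1:260 dilution of DMSO stock. Lysed, then beta-galactosidase activity read as FDG fluorescence (ex 480/em 540) after 30 min, with pre-read for autofluorescence.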
B2AR arrestin: qHTS assay of beta-arrestin-biased ligands of beta2-adrenergic receptor; Beta-2 adrenergic receptor (Homo sapiens), P07550; beta-arrestin recruitment to beta2AR, cell-based reporter; Potency, µM (doses to about 46.1 µM), actives largely listed as activators; 330,000 compounds, 0.02% hits; AID 492947, 2010; also: nearly all actives have a fitted effect of over 65% in size
D3 ag: qHTS of D3 Dopamine Receptor Agonist: qHTS; D(3) dopamine receptor (Homo sapiens), P35462; D3R DiscoveRx beta-arrestin cells, luminescence, 90 min; max activation, %; 410,000 compounds, 0.58% hits; AID 652048, 2013; in the data active = max activation above about 30%
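Cells at 1500/well, incubated overnight, then treated with pinned compounds (dopamine as control) for 90 min at 37 degrees C. DiscoveRx reagent added for 30 - 60 minutes at room temperature; luminescence read.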
DRD3 antagonist: qHTS of D3 Dopamine Receptor Antagonist: qHTS; D(3) dopamine receptor (Homo sapiens), P35462; 360,000 compounds, 2.5% hits; max response, negative = inhibition, %; D3R cells, DiscoveRx beta-arrestin luminescence, antagonist mode; stronger effect = lower value; in the data active = max response below about -50%; inconclusive = no clear call, values can overlap the other calls
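Cells expressing the human receptor were seeded at 1500 cells/well, incubated overnight at 37 degrees C in 5% CO2, then exposed to library compounds with dopamine controls for 90 minutes at 37 degrees C before luminescent detection.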
IDH1 R132H inh: qHTS for Inhibitors of mutant isocitrate dehydrogenase 1 (IDH1): qHTS. IDH1-R132H enzyme, NADPH consumption, diaphorase/resazurin fluorescence. 390,000 compounds, 0.093% hits. Potency, µM (doses to about 76.6 µM), actives largely listed as inhibitors. Isocitrate dehydrogenase [NADP] cytoplasmic (Homo sapiens), O75874; also: nearly all actives have a fitted effect of over 65% in size
Target sequence (O75874 whole entry R132H, stated change not applied): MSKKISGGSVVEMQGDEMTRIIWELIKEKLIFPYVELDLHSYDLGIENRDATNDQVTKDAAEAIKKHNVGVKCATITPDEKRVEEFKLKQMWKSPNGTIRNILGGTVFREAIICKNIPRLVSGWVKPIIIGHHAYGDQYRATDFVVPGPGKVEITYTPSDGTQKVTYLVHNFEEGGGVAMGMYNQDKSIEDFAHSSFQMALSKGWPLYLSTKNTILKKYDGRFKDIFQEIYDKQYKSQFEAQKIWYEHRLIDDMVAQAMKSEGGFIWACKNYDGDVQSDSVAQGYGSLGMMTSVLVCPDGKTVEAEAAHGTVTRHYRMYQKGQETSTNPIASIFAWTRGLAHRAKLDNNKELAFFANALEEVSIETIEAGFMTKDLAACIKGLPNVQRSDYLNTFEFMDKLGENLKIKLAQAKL
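IDH1-R132H (0.5 ug/mL dispensed) in pH 7.5 Tris buffer was preincubated 30 min with compound, then given a substrate mix of 0.016 mM NADPH and 2 mM alpha-KG for 80 min at room temperature; remaining NADPH was read by diaphorase/resazurin fluorescence.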
Each line names hits and unclear results; the compound was inactive in the other large screens; ! = repeats disagree. This is a sample that favours compounds with a hit; in the whole collection about 2.9% have one here. Unless noted, calls follow the shape of the dose curve; as a rule, active = well fitted curve in the direction sought with a large enough effect; inconclusive = small, poorly fitted or top-dose-only effect, or another doubt; inactive = no such curve, though single readings can be large; an effect the other way counts as inactive or inconclusive.

O=C/C=C/c1c(-c2ccccc2)cc2oc3ccccc3cc1-2	DRD3 antagonist -66.3
COc1cc(CC(=O)OCC(=O)Nc2sccc2C(N)=O)cc(OC)c1OC	D3 ag 32.2
O=C(NNc1c2ccccc2nc2ccccc12)c1ccc(O)cc1	DRD3 antagonist -64
Cc1ccc(-c2onc(C)c2C)cc1S(=O)(=O)N1CCc2ccccc21	none (no result: Integrin act MD, B2AR arrestin, DRD3 antagonist)
O=[N+]([O-])c1ccccc1OCCNCc1ccccc1	DRD3 antagonist -86
CCCn1cc(S(=O)(=O)c2ccccc2)c(=O)c2cc(F)c(N3CCCCCC3)cc21	none (no result: Integrin act MD, B2AR arrestin, DRD3 antagonist)
COc1ccccc1CNC(=O)C1CCN(S(=O)(=O)c2ccc3c(ccn3C)c2)CC1	none (no result: Integrin act MD, B2AR arrestin, DRD3 antagonist)
CN1CCN(C2=Nc3cc(Cl)ccc3Nc3ccccc32)CC1	DRD3 antagonist -80.9 (no result: Integrin act MD, D3 ag)
CCCCCCOC(=O)C(C#N)c1nc2ccccc2nc1N1CCOCC1 (configuration not stated)	none
Nc1nnc(-c2cccc(F)c2)s1	Integrin act MD inconclusive
CC(C)(C)C(C(=O)NCc1ccccc1)N1CCN(CCN2CCOCC2)CC1 (configuration not stated)	DRD3 antagonist -64 (no result: Integrin act MD, B2AR arrestin, IDH1 R132H inh)
CCCc1ccc(OCC(O)CN2CCc3ccccc3C2)cc1 (configuration not stated)	DRD3 antagonist -94.0
O=C(Nc1cccc(Cl)c1)NC1CCN(C2CCCCC2)C1 (configuration not stated)	DRD3 antagonist -103
COc1cc(C(=S)N2CCCCC2)ccc1OCC(=O)Nc1ccc(F)cc1	none
CSCc1ccc(C(=O)OCC(=O)NC2CCCC2)o1	none (no result: B2AR arrestin)
Cc1cccc(/C=N/c2sc3c(c2C(=O)OC(C)(C)C)CCN(C)C3)c1O	none
CC1(C(=O)NS(=O)(=O)c2cccc(Cl)c2)CCN1C(=O)CC1CC1 (configuration not stated)	D3 ag 52 (no result: Integrin act MD, B2AR arrestin, IDH1 R132H inh)
COc1ccc2oc(CS(=O)c3ccccc3)c(C(=O)O)c2c1 (configuration not stated)	Integrin act MD 13µM
CC1=CN2C(=N)/C(=C/c3ccco3)C(=O)N=C2S1	DRD3 antagonist -60
CC(C)(C)C(=O)C(Cc1ccccc1Cl)n1cncn1 (configuration not stated)	none
Fc1ccc(CNC2CCN(Cc3ccccc3)CC2)cc1	none
O=C(Oc1oc(-c2ccco2)nc1C=Nc1ccccc1)c1ccco1	DRD3 antagonist -50
O=C(CNC(=O)c1cccs1)N/N=C/c1c(F)cccc1Cl	DRD3 antagonist -51
COc1cccc(C(=O)N(Cc2ccccc2)Cc2cc3cc4c(cc3[nH]c2=O)OCCO4)c1	D3 ag 33.4
O=C(CN1CCN(c2ccc(Cl)cc2)CC1)NCc1ccccc1	none
Clc1cccc(C2Nc3cccc4cccc(c34)N2)c1Cl	B2AR arrestin 2.8µM
Cc1ccccc1CN1CCN(CC2CC2)CC1CCO (configuration not stated)	DRD3 antagonist -82.3
COc1cccc(CNC(=O)C(=O)N2CCC3(CC2)OCCN3S(=O)(=O)c2ccc(C)cc2)c1	none
Cc1ccc(C)c(OCCN2CCOCC2)c1	none
O=C1C=CC(=O)N1c1ccc2c(c1)C(NC(=O)C(F)(F)F)c1ccccc1-2 (configuration not stated)	DRD3 antagonist -62 (no result: B2AR arrestin)
CCC(NC(C)C)C(O)c1ccc(O)c2[nH]c(=O)ccc12 (configuration not stated)	B2AR arrestin 0.18µM, D3 ag 35 (no result: Integrin act MD)
Cc1ccc(-c2nc(-c3cc4cccc(OCc5cccc(F)c5)c4oc3=O)no2)cc1	none (no result: Integrin act MD, B2AR arrestin, DRD3 antagonist)
Cc1ccc(C(=O)NCCN2C3=NC[C@H](C(C)C)N3C[C@H]2Cc2ccc(O)cc2)cc1Br	none
NC(=O)C[C@@H](N)C(=O)O	none (no result: Integrin act MD, B2AR arrestin, DRD3 antagonist, IDH1 R132H inh)
Cc1ccc2c(c1)Oc1ccc([N+](=O)[O-])cc1C(=O)N2	none
COc1cc2c(cc1OC)C1O[C@](CCCCN3C(=O)c4ccccc4C3=O)(C2)OC2=C1C(=O)CC(C)(C)C2	none (no result: Integrin act MD, D3 ag, DRD3 antagonist, IDH1 R132H inh)
N/C(=N/OC(=O)c1cccc([N+](=O)[O-])c1)c1cccc([N+](=O)[O-])c1	DRD3 antagonist -53
CCOC(=O)C1CCCN(C(=O)c2cc3nc(-c4ccc5c(c4)OCO5)cc(C(F)(F)F)n3n2)C1 (configuration not stated)	D3 ag 120.4
Cc1ccc(C)c(OCc2cc(C(=O)NC3CCN(Cc4ccccc4)CC3)no2)c1	DRD3 antagonist -92.6
CCOc1ccc(C(=O)N2CCC(c3nnc(-c4ccccc4OC)o3)CC2)cc1	none (no result: Integrin act MD, B2AR arrestin, DRD3 antagonist)
CCOC(=O)C1(CCc2ccccc2)CCN(Cc2ccc(C(=O)OC)cc2)CC1	DRD3 antagonist -69
CCN1CCN(C(=O)c2ccc3c(=O)n(Cc4ccccc4OC)c(=S)[nH]c3c2)CC1	DRD3 antagonist -50.1
O=C(NCc1ccccc1)C(=O)NCC(c1ccco1)N1CCN(c2ccccc2F)CC1 (configuration not stated)	none
CCN(CCCNC(=O)CN1N=C(c2ccccc2)CCC1=O)c1ccccc1	none (no result: Integrin act MD, B2AR arrestin, DRD3 antagonist)
COc1ccc(-c2ccc(-c3cc(=O)oc4cc(OC)c(OC)c(OC)c34)cc2)cc1OC	D3 ag 34
CC(C)C[C@H]1C(=O)N2CCC[C@H]2[C@]2(O)O[C@](NC(=O)C3C=C4c5cccc6[nH]c(Br)c(c56)C[C@H]4N(C)C3)(C(C)C)C(=O)N12 (some centres not stated)	DRD3 antagonist -55.1 (no result: Integrin act MD, B2AR arrestin)
COC(=O)[C@H](NC(=O)c1cc([C@@H](NC(=O)OC(C)(C)C)C(C)C)sc1N)C(C)C	none (no result: Integrin act MD, B2AR arrestin, IDH1 R132H inh)
CC(=O)Nc1ccc(-c2cn3ccsc3n2)cc1	none
COc1ccc(C(=O)NNC(=O)CSc2nnc(-c3ccc(O)cc3)n2C)cc1	none
CC(=O)O[C@@H](C[C@@H](C)C1=C2C[C@H](O)C3[C@@]4(C)CCC(=O)C(C)(C)C4CC[C@]3(C)[C@@]2(C)CC1)[C@H]1OC1(C)C (some centres not stated)	D3 ag 50, IDH1 R132H inh inconclusive (no result: B2AR arrestin)
CC1(C(=O)NS(=O)(=O)c2cccc(Cl)c2)CCN1C(=O)Cc1ccc(Cl)cc1Cl (configuration not stated)	DRD3 antagonist -83 (no result: Integrin act MD, B2AR arrestin, IDH1 R132H inh)
Cc1ccc(C)c(N2CCN(c3nc4ccccc4c(=O)n3-c3ccc(Cl)cc3)CC2)c1	none (no result: Integrin act MD, B2AR arrestin, DRD3 antagonist)
COc1ccc(CNC(=O)CN(C)c2nn3c(=O)cc(C)nc3s2)cc1	none (no result: Integrin act MD, B2AR arrestin, DRD3 antagonist)
COC(=O)c1ccc(NC(=O)CC2C(=O)N(c3ccccc3)C(=O)N2Cc2ccc(F)cc2)cc1 (configuration not stated)	none (no result: Integrin act MD, B2AR arrestin, DRD3 antagonist)
O=C1CCc2cc(S(=O)(=O)Nc3ccc(F)cc3)ccc2N1	Integrin act MD inconclusive
CCCCN(C)CCNC(=O)c1nn(-c2ccc(OC)c(Cl)c2)c(=O)c2c1c1ccccc1n2C	none (no result: Integrin act MD, B2AR arrestin, DRD3 antagonist)
COc1ccc(CN2CCN(c3ncccn3)CC2)c(C)c1C	D3 ag 71.3
COC(=O)C1C(O)CCC2CN3CCc4c([nH]c5ccccc45)C3CC21 (configuration not stated)	DRD3 antagonist inconclusive
